Bioassay records as filed in PubChem.
miR-122 sensor: blocks miR-122 activity in Huh7 sensor cells | AID 602342 | 340,000 tested, 0.3% active | activation (reporter increase), % at 12.5 µM | Huh7 miR-122 Renilla luciferase sensor, 48 h; neutral wells = 0, positive control = 100;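 active = mean replicate activation score at least 90 and every replicate individually at or above 90; inconclusive = only one of the two criteria met; inactive = neither criterion met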;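 note: higher luciferase means less miR-122 activity so hits act as miR-122 inhibitors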
Env fusion inh: inhibitors of HIV Env-mediated cell fusion | HeLa-JRFL Env/CEM21 cell fusion, luciferase | inhibition, % at 12.3 µM | 360,000 tested, 1.1% active;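 active = mean replicate inhibition score of at least 50 and every replicate individually at or above 50; inconclusive = only one of the two criteria met; inactive = mean below 50 and not all replicates reaching 50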;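 note: 0% = plate neutral controls and 100% = maraviroc near 300 nM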
Wnt bcat act: activators of Wnt/beta-catenin signaling; Wnt/beta-catenin reporter cell assay, activator, plate reader; activation, % at 9.35 µM; 300,000 tested, 1.2% active; AID 743398; in the data active = activation above about 30%, passing the limit was not always enough; inconclusive = no clear call, values can overlap the other calls;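 note: 0% = neutral control wells and 100% = positive control wells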
esBAF inh: inhibitors of esBAF chromatin remodeling in mouse ES cells. 350,000 tested, 2% active. reporter increase, % at 12.5 µM. Bmi1-luciferase knock-in reporter, 24 h; 100% = twice the neutral-well signal; in the data active = activation above about 40%; inconclusive = no clear call, values can overlap the other calls;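 note: 0% = median of the plate's neutral control wells and 100% = double that signal; a rise in the Bmi1 reporter signal indicates esBAF inhibition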
MITF act: increases MITF-driven TRPM1 promoter luciferase signal; 300,000 tested, 0.75% active; activation, % at 12.5 µM; SK-MEL-5 TRPM1-promoter luciferase, 24 h; % of positive control, neutral wells = 0;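 active = mean activation of at least 80% with every replicate also reaching 80%; inconclusive = mean reaches 80% but some replicate falls short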;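 note: 0% = neutral control wells and 100% = parthenolide positive control wells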
An asterisk follows results filed as active; ? = inconclusive; · = no result shown; [ ] = dose if it differs, or a comment. An excerpt weighted towards active compounds, which were near 3.4% of everything screened.

SMILES	miR-122 sensor	Env fusion inh	Wnt bcat act	esBAF inh	MITF act
O=C(Cn1cccc1C(=O)c1ccccc1)NCc1ccccc1Cl	3.9	-19.7	12.9	55.7*	41.2
CSc1n[nH]c(-c2ccc(C(F)(F)F)cc2)n1	·	-23.6	21.3	41.4*	41.0
c1cc2c(cc1CNc1ccc(N3CCOCC3)cc1)OCO2	6.8	-51.5	7.7	68.8*	74.6
CN(/N=C/c1ccncc1)C1=NCCN1	·	-9.5	3.7	-8.5	1.0
CC(=O)c1c(C)[nH]c(C(=O)OCC(=O)Nc2ccc(Cl)c(S(=O)(=O)N(C)C)c2)c1C	2.1	78.8*	-4.2	9.0	-18.2
CCN(CC)S(=O)(=O)c1cccc(C(=O)N/N=C(\C)c2cccs2)c1	0.3	-10.4	-0.9	?	100.6*
CCCNC(=O)C[C@H]1C[C@@H]2c3cc(N(C)C)ccc3O[C@@H]2[C@@H](CO)O1	0.2[16.7 µM]	·	·	4.1	·
Oc1ccc(-c2csc(Nc3ncccn3)n2)c(O)c1	1.3	-71.0	94.1*	82.4*	103.7*
O=C(CSc1nnc(Cc2cccs2)n1Cc1ccco1)Nc1ccc(Cl)cc1Cl	21.4	59.1*	·	-8.7	·
COc1ccc(C(=O)Nc2ccc(-c3ccc(C)o3)cc2)cc1S(=O)(=O)N1CCOCC1	-14.5	63.4*	-6.1	?	-28.7
COc1ccc(C(=O)c2c[nH]c3ccccc23)cc1	1.7	·	-1.5	60.9*	86.2*
NC(=O)c1ccccc1NC(=S)NC(=O)CCc1ccccc1	28.1	24.0	·	1.5	-24.0
C[C@@H]1CN([C@H](C)CO)C(=O)c2cc(NS(=O)(=O)c3cccs3)ccc2O[C@@H](C)CCCCO[C@@H]1CN(C)Cc1ccc(C(F)(F)F)cc1	9.6[16.7 µM]	15.3[16.7 µM]	·	5.1	·
CCCC#Cc1ccc2c(c1)O[C@@H](CN(C)Cc1ccccn1)[C@H](C)CN([C@H](C)CO)S2(=O)=O	20.2[16.7 µM]	5.2[16.7 µM]	·	2.0	·
Cc1cc(C(=O)COC(=O)c2ccc(NC(=O)CC#N)cc2)c(C)n1-c1ccc(OC(F)F)cc1	3.0	6.5	-1.5	·	-1.5
CCCC(=O)Nc1ccc2c(c1)C(=O)N(C)[C@@H]1CC[C@@H](CC(=O)OC)O[C@@H]1CO2	16.7[16.7 µM]	-4.0[16.7 µM]	·	5.0	·
COc1cc(-c2cccc([C@H]3[C@@H]4C=CC[C@@H](C)[C@@H]4C(=O)N3Cc3ccccc3)c2)cc(OC)c1OC	-4.1	47.0*	-1.7	3.3	-19.7
COc1ccc(C(=O)Nc2ccccc2C(=O)Nc2ccccc2C(=O)O)cc1	4.1	-68.8	0.2	?	·
Nc1ccc(C(=O)N/N=C/c2cn(Cc3ccccc3F)c3ccccc23)cc1	·	20.1	-2.2	2.7	-6.3
CCNC(=O)C[C@@H]1C=C[C@H](NS(=O)(=O)c2ccc(C)cc2)[C@@H](CO)O1	·	-15.4[16.7 µM]	·	-3.0	·
Fc1ccc(CNc2ccn3nc(-c4ccccc4)cc3n2)cc1	·	-62.8	-1.8	63.9*	·
O=S(=O)(Nc1cccc(-n2cnnn2)c1)c1cc(Br)ccc1Br	108.4*	3.8	2.1	-0.1	-5.4
COc1ccc(/C=C/C(=O)Nc2ccccc2F)cc1S(=O)(=O)N1CCOCC1	-6.1	-0.5	-3.0	17.5	21.2
O=C(NCCC1CCCC1)c1cccs1	-3.8	-5.0	3.2	50.1*	·
CC(C)CN1CCC(=O)N(CCSc2ccccc2)CC1	2.2	19.6	42.1*	6.5	73.2
SMILES	miR-122 sensor	Env fusion inh	Wnt bcat act	esBAF inh	MITF act
Cc1cccc(NC(=O)c2cc(-c3cc(Cl)ccc3O)n[nH]2)c1	-2.2	·	·	70.6*	108.1*
O=C(COc1ccc(Br)cc1)N1CCc2ccccc21	·	-68.8	28.4	·	98.9*
COc1cccc(C(=O)Nc2nc(-c3ccncc3)cs2)c1	·	22.8	·	·	2.8
COc1ccccc1S(=O)(=O)N[C@@H]1CC[C@H](CC(=O)N2CCN(C)CC2)O[C@H]1CO	10.5[16.7 µM]	7.5[16.7 µM]	·	-4.8	·
CCOC(=O)c1cccc(NS(=O)(=O)c2ccc(NC(C)=O)cc2)c1	66.8	106.0*	·	-14.0	·
O=C(C[C@H]1C[C@H]2c3cc(NC(=O)Cc4ccncc4)ccc3O[C@H]2[C@H](CO)O1)NCc1cccc(F)c1	22.0[16.7 µM]	-11.7[16.7 µM]	·	7.5	·
CN1C(=O)c2cc(NC(=O)Cc3cccs3)ccc2OC[C@H]2O[C@H](CC(=O)O)CC[C@H]21	3.4[16.7 µM]	-28.1[16.7 µM]	·	-3.3	·
C[C@H](NC(=O)C[C@H]1CC[C@@H]2[C@@H](COc3ccc(NS(=O)(=O)c4ccc(Cl)cc4)cc3C(=O)N2C)O1)c1ccccc1	-45.0[16.7 µM]	-17.7[16.7 µM]	·	5.3	·
COc1ccc(-c2cnc3c(c2)C(=O)N([C@H](C)CO)C[C@H](C)[C@H](CN(C)S(=O)(=O)c2ccc(C#N)cc2)O3)cc1	-18.3[16.7 µM]	·	·	5.1	·
O=C(N/N=C/c1cccs1)c1ccc2ccccc2c1	4.2	8.1	11.6	76.6*	27.7
CCOC(=O)C1=C(CC)Nc2ccccc2N=C1NC(=O)Nc1ccc(Cl)c(Cl)c1	36.0	113.5*	-7.3	·	-0.8
C[C@@H]1CN([C@H](C)CO)C(=O)c2cc(-c3cccc(F)c3)cnc2O[C@@H]1CN(C)C(=O)c1cnccn1	-0.8[16.7 µM]	13.3[16.7 µM]	·	-5.7	·
C[C@@H]1CN([C@H](C)CO)C(=O)c2cccc(NS(=O)(=O)c3cccs3)c2O[C@@H]1CN(C)S(=O)(=O)c1cccs1	-4.9[16.7 µM]	10.4[16.7 µM]	·	9.8	·
COc1ccccc1S(=O)(=O)Cc1ccc(C(=O)N2CCN(c3cccc(Cl)c3)CC2)o1	15.7	98.0*	·	-9.4	·
Cc1nn(C)cc1/C=C/C(=O)c1ccccc1	-3.9	-115.3	·	17.0	39.5
Cc1ccccc1-c1nc(-c2ccc(NC(=O)c3ccc(Br)o3)cc2)no1	-5.7	·	·	48.6*	71.1
O=C(Nc1cccc2cccnc12)c1ccc(Cl)cc1	4.8	-18.4	4.8	44.9*	·
CCNC(=O)[C@@H]1[C@@H](CO)[C@@H]2Cn3c(ccc(/C=C/c4ccccc4)c3=O)[C@H]1N2	-2.4[16.7 µM]	·	·	3.6	·
O=C(/C=C1\NCC2c3ccccc3CCN2C1=O)c1ccccc1 (stereo unspecified)	4.1	-364.3	·	48.8*	·
CN(C(=S)NC1CCCCC1)C1(c2ccccc2Cl)CCCCC1=O (stereo unspecified)	·	92.7*	2.9	·	-4.5
CC(C)(C)NC(=O)C(c1ccncc1)n1c(=O)c(-c2cc3ccccc3[nH]2)nc2ccccc21 (stereo unspecified)	·	58.2*	6.7	·	·
COc1ccc(NC(=O)O[C@H](c2ccc(OC)c(O)c2)[C@@H](CCO)OC)cc1	·	11.9[16.7 µM]	·	·	·
O=C(Nc1ccccc1)Nc1ccccc1	4.4	·	0.4	49.0*	59.8
Cc1ccc(C2Oc3ccccc3C3=C2C(c2cccs2)n2ncnc2N3)cc1 (stereo unspecified)	-3.4	101.8*	·	1.6	-28.1
